The test deals with Hexokinase HKDC1 (Homo sapiens) (UniProt Q2TB90). As to the kind of experiment: compounds lowering human HKDC1 activity – biochemical, single concentration, confirmation (AID 504710). The note with it: recombinant HKDC1, G6PDH/diaphorase/resazurin fluorescence; at 20 µM; stronger effect = higher value. (In general: Alamar Blue is a resazurin reagent that responds to reducing activity.)

Values joined by “and” are separate entries in the source; they are usually repeats but may differ in a detail not shown here. Identical values can stand only once. A number with no mark means an inactive call. Active and inactive are the calls of the source.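 Rule for the calls: active = inhibition reaching about 16% in any single replicate (limit read from the data); inactive = the rest.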

For orientation: inhibition means the drop in the measured response relative to a control, in per cent.

Chain of Hexokinase HKDC1 (Homo sapiens) (Q2TB90 whole entry, looked up): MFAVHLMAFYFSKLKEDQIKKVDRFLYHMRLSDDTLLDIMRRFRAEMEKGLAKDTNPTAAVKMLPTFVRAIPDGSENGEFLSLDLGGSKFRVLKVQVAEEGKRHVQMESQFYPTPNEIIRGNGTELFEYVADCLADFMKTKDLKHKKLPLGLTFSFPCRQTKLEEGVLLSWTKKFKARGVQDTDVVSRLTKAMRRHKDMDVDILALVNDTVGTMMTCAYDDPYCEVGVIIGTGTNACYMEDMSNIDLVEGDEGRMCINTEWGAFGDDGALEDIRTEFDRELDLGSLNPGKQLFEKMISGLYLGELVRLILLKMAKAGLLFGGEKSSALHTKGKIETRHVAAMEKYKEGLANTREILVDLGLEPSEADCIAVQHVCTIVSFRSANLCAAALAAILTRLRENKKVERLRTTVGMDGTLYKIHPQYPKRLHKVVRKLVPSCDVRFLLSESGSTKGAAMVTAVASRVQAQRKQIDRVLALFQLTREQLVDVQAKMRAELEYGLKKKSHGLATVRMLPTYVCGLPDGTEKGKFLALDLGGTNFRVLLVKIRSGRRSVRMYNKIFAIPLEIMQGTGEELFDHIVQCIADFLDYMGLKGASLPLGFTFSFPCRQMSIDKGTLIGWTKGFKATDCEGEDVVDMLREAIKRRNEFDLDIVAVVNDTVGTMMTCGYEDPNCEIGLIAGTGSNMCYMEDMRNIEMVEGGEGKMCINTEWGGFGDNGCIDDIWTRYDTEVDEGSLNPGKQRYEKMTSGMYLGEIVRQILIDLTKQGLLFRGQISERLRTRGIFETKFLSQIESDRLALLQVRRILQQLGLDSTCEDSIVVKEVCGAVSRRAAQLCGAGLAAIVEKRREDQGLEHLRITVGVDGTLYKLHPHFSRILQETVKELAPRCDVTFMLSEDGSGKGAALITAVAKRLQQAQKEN

Take `CC(=NNC(=S)N1CC2CCC(CC2)C1)c1ccncn1`: the inhibition was -61.4%.

For `Cc1ccc(SC2=C(N(C)C)C(=O)c3ccccc3C2=O)cc1`, the inhibition is 59.9% (active).

Consider `Cc1ccc(C(=O)c2c(C)oc3c2C(=O)C(=O)c2ccccc2-3)cc1`, for which the inhibition was 46.2% (active).

Consider `COC(=O)c1ccc(NC(=O)CSc2n[nH]c(-c3ccncc3)n2)cc1`, for which the inhibition was 43% (active).

For `CC(=O)N(C1=C(Cl)C(=O)c2ccccc2C1=O)C1CCCCC1`, the inhibition is 78.2% (active).

Regarding `CN(C)Cc1cc(O)c(CN(C)C)cc1O`, the inhibition is 70.3% (active).

Consider `COc1ncnc2c1oc1nc(C(C)C)c3c(c12)CC(C)(C)OC3`, for which the inhibition was 43.5% (active).

For `CCc1c(C)c(C#N)c2nc3ccccc3n2c1NC`, the inhibition is -43.3%.

For the compound `O=C(Nc1ccc(N2CCCC2)cc1)c1cccc(-c2cc3ccccc3oc2=O)c1`, the inhibition was -24.8%.

As to `Cc1cccc2c(N=NC(=O)c3ccc(NS(=O)(=O)c4cccs4)cc3)c(O)[nH]c12`, the inhibition was 63.2% (active).

Take `S=C(NCc1ccccn1)NN=Cc1ccccn1`: the inhibition is -45.4%.

Regarding `CCc1ccc2c(c1)C(NC(C)=O)C(=O)N2CCN1CCOCC1` (stereo not given), the inhibition is 57.2% (active).

Take `CC(=O)Nc1ccc(C2=NNC(=Nc3ccc(S(=O)(=O)N4CCOCC4)cc3)SC2)cc1`: the inhibition is -234%.

In the case of `O=C(CNC(=O)/C=C/c1ccco1)N=Nc1c(O)[nH]c2ccccc12`, the inhibition was 39% (active).

As for `O=C1C(Cl)=C(Oc2ccccc2)C(=O)c2ccccc21`, the inhibition is 77.7% (active).

Consider `Cn1cnnc1SC1c2cccc3cccc(c23)C1NS(=O)(=O)c1ccccc1` (stereo not given), for which the inhibition is -64%.

Take `Nc1nc(N2CCN(c3ccccn3)CC2)nc2ccccc12`: the inhibition is -44.1%.

Turning to `CC1(C)C(=O)Nc2ccccc2N1C(=O)COC(=O)c1cc(Cl)cc(Cl)c1`, the inhibition is -50.1%.

Turning to `CC(C)Nc1nnc(SCC(=O)Nc2ccc3c(c2)C(=O)c2ccccc2C3=O)s1`, the inhibition was 53.5% (active).

With `CCCCC[C@H](O)/C=C/[C@@H]1[C@@H](C/C=C\CCCC(=O)OC)[C@@H](O)C[C@H]1O`, the inhibition was 61% (active).

With `Cc1nonc1C(=O)N/N=C/c1ccc(O)cc1O`, the inhibition is -33.6%.

For `Cc1cc(C)n2cc(CSc3nnc(-c4ccccc4)c(-c4ccccc4)n3)nc2n1`, the inhibition was 38.5% (active).

As for `COc1ccc(S(=O)(=O)Nc2cc(SCC(=O)O)c(O)c3ccccc23)cc1`, the inhibition is 47.2% (active).

As for `Cc1ccc(N=c2ssnc2Cl)cc1`, the inhibition was -43.7%.

For `CCOc1ccc2c(c1)C(NC(C)=O)C(=O)N2CCN1CCOCC1` (stereo not given), the inhibition was 60.9% (active).

As to `CCc1ccc(C2=NNC(=Nc3cccc(S(=O)(=O)N(C)C)c3)SC2)cc1`, the inhibition was -141%.

With `CC(C)(C)c1ccc(-c2csc(NNC3=NCCCCC3)n2)cc1`, the inhibition is -39.4%.

Turning to `O=C1C(Nc2ccc(O)cc2)=C/C(=N/S(=O)(=O)c2cccs2)c2ccccc21`, the inhibition is 56.9% (active).

With `CCCCNC(=O)c1sc(=S)n2c1[nH]c(=O)c1ccccc12`, the inhibition was 56.5% (active).

With `Cc1ccc(N=Nc2ccc(O)c3ncccc23)cc1C`, the inhibition was -40.4%.

With `CC(=NNC(=S)N1CCN(C2CCCCCC2)CC1)c1ccccn1`, the inhibition was -39.9%.

For the compound `NC(=NCCCCCCN=C(N)/N=C(\N)Nc1ccc(Cl)cc1)/N=C(\N)Nc1ccc(Cl)cc1`, the inhibition is 49.3% (active) and 46.4% (active).

Regarding `CC(=NNC(=S)N1CCCCC1)c1cccc(C)n1`, the inhibition was -39.6%.

Consider `COc1ccc(N=C2NN=C(c3ccc4c(c3)OCCO4)CS2)cc1`, for which the inhibition is -33.1%.

Take `N#Cc1c(SCC(=O)Nc2nc3ccc(Br)cc3s2)sc2c(O)cc(=O)[nH]c12`: the inhibition is 44.9% (active).

Take `CN(C)c1ccc(Cc2cc3c(O)ccc(O)c3cc(Cc3ccc(N(C)C)cc3)c2=O)cc1`: the inhibition was 44.7% (active).

For `CC(=O)Nc1ccc(NC2=C/C(=N/S(=O)(=O)c3cccs3)c3ccccc3C2=O)cc1`, the inhibition was 51.9% (active).

For the compound `Cc1ccccc1N=C1NN=C(c2ccccc2F)CS1`, the inhibition was -40.3%.

For `Cc1ccc(-n2c3nc(=O)[nH]c(=O)c-3cc3cc([N+](=O)[O-])ccc32)cc1`, the inhibition was 56.2% (active).

On to `CCOC(=O)c1ccc(NC2=CC(=O)C(=O)c3ccccc32)cc1`, for which the inhibition was 27.6% (active).

Take `CCCOc1ccc(/C=N/NC(=S)Nc2ccccc2[N+](=O)[O-])c(O)c1`: the inhibition is -47.6%.

With `O=C(NCCc1ccccc1)C(c1cccs1)N(C(=O)CCl)c1ccc(Cl)cc1` (stereo not given), the inhibition was 23% (active).

Turning to `Cc1cccc(C)c1Nc1nnc(SCc2cn3cccc(C)c3n2)s1`, the inhibition is 54.1% (active).

For the compound `O=C(CSc1n[nH]c(-c2cccnc2)n1)Nc1ccnc2ccccc12`, the inhibition was 46% (active).

As for `C=CCn1c(SCC(=O)Nc2sc3c(c2C#N)CCC(C)C3)nc2cc(C(=O)O)ccc2c1=O` (stereo not given), the inhibition is 32.7% (active).

For the origin of these results see PubChem BioAssay AID504710 (Sanford-Burnham Center for Chemical Genomics, 2011).
